# Measurements as given in PMC7883291.
# Assays:
# Assay in all cases: cross-link between two proteins; cross-linking mass spectrometry
# [1] = molecular target: Acyl carrier protein, mitochondrial (UniProt P52505)
# [2] = molecular target: NADH dehydrogenase [ubiquinone] 1 beta subcomplex subunit 11, mitochondrial (UniProt Q8HXG5)
# [3] = molecular target: T1, Cytochrome b-c1 complex subunit 2, mitochondrial (UniProt P23004)
# T1 sequence: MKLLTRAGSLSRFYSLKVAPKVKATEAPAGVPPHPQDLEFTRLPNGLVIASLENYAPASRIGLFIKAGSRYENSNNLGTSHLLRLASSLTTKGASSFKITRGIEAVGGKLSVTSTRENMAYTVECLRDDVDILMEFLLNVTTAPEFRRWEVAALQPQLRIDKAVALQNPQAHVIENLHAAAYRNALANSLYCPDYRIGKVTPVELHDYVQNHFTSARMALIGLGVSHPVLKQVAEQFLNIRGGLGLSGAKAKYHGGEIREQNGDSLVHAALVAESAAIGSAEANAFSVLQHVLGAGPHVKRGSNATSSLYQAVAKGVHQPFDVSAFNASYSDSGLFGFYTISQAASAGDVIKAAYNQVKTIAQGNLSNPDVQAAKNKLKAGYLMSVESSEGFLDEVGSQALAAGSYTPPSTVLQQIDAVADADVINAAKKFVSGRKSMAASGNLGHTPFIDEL
# [4] = molecular target: NADH dehydrogenase [ubiquinone] 1 alpha subcomplex subunit 9, mitochondrial (UniProt P34943)
# Sequence of NADH dehydrogenase [ubiquinone] 1 alpha subcomplex subunit 9, mitochondrial (P34943 whole entry, one chain of several): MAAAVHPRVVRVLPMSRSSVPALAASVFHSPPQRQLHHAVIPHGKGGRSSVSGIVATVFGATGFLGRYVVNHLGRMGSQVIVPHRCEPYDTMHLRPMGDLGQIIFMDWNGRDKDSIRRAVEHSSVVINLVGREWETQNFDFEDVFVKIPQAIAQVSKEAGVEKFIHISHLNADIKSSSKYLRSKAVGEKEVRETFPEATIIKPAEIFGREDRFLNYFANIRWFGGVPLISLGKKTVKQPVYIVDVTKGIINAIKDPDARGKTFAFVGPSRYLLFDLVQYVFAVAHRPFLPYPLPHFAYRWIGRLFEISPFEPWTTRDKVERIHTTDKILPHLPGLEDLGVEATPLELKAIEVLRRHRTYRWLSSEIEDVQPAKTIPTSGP
# Sequence of NADH dehydrogenase [ubiquinone] 1 beta subcomplex subunit 11, mitochondrial (Q8HXG5 whole entry, one chain of several): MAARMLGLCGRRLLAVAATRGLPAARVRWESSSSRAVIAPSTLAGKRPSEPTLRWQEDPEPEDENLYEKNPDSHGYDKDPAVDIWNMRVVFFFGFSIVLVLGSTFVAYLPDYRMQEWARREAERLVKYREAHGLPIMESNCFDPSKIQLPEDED
substance,measurement,setting,value
G5E543,listed as a hit,[1],yes
same,listed as a hit,[2],yes
A0A3Q1MBD7,listed as a hit,[3],yes
A8WFQ0,listed as a hit,[4],yes
